Screening results deposited in PubChem BioAssay by National Center for Advancing Translational Sciences (NCATS).
In the library only some 4.6% were active in any assay of this set; here they are far more common.
TRHR agonist: TRH receptor (human) agonism | P34981 | TRHR cells, calcium flux fluo-8, FDSS agonist mode | activation, % at 2 µM | 360,000 tested, 0.18% active | AID 493084; note: 0% is about no effect
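Read-out: compound-evoked intracellular calcium rise in TRHR cells, fluo-8 dye, kinetic FDSS fluorescence at 1 s/cycle following a 10-cycle baseline. Cells cultured overnight before dye loading (30 min–1.5 h, RT).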
D1 PAM: enhances dopamine response at the human D1 receptor | P21728 | HEK293 TREx D1 cells, calcium flux, dopamine EC20 potentiation | potentiation, % at 10 µM | 360,000 tested, 0.036% active | AID 504651; in the data active = potentiation above about 30%; note: 0% is about no effect
Target sequence (P21728 whole entry, looked up): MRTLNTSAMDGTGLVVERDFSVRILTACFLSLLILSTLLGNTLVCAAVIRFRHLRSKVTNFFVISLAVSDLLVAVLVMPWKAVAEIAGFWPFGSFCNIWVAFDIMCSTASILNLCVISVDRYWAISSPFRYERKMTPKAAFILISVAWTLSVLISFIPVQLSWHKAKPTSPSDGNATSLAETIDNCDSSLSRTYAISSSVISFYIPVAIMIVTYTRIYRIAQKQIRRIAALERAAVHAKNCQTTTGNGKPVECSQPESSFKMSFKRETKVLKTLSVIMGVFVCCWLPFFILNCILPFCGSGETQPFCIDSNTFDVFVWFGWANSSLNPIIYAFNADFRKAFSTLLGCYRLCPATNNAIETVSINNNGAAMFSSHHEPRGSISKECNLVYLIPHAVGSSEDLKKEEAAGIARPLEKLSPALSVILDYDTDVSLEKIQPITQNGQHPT
TRHR PAM: allosterically enhances the human TRH receptor; P34981; 360,000 tested, 0.66% active; enhancement, % at 2 µM; TRHR cells, fluo-8 calcium fluorescence, EC20 TRH enhancement; in the data active = enhancement above about 30%; note: 0% is about no effect
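TRHR-expressing cells loaded with fluo-8 calcium dye were read kinetically (ex 480/em 530) during compound addition, then stimulated with an EC20 of TRH (10 nM final). Enhancement of the Gq-mediated intracellular calcium response was scored.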
D1 ag: agonists of human D1 dopamine receptor; 360,000 tested, 1% active; activation, % at 2 µM; P21728; HEK293 T-REx D1 cells, calcium flux, agonist mode; note: 0% is about no effect
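Tetracycline-induced HEK293 TREx D1 cells, force-coupled to calcium signalling, were dye-loaded with a no-wash calcium kit. Compound was pin-added after a 10 s baseline. Fluorescence was read kinetically at 1 cycle/s for 180 s, with calcium rises flagged as agonism.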
D1 antag: antagonists of human D1 dopamine receptor; HEK293 TREx D1 cells, calcium flux, dopamine EC80; hits give low values; activity change, negative = inhibition, % at 10 µM; P21728; 360,000 tested, 3.2% active; in the data active = activity change below about -30%; note: % is set by controls: 0 for no effect and ±100 for the full control effect
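Allosteric or orthosteric antagonism assessed as attenuation of the calcium response to EC80 dopamine, added 180 s after compound, in induced HEK293 Trex D1 cells loaded with no-wash calcium dye.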
Starred values were filed as active, the others as inactive; . = not tested or not shown; ! = not active in a repeat. Cut-off read from the data, not from the text of the source, unless noted: active = activation above about 30%; inactive = the rest.

SMILES	TRHR agonist	D1 PAM	TRHR PAM	D1 ag	D1 antag
O=C(c1ccc(F)cc1)N1CCCC(c2nc(-c3ccncc3)no2)C1 (stereo unspecified)	0.4	-1.6	-4.2	11.5	14.2
COCCN(Cc1ccccc1)C(=S)Nc1ccc(Cl)cc1	0.1	-10.4	-8.3	4.3	-36.2*
O=C(/C=C/c1ccccc1)N1c2ccccc2Sc2ccc(C(F)(F)F)cc21	1.2	3.5	-3.3	2.5	7.8
O=C(O)c1ccc(N/N=C/C2=C(N3CCOCC3)C(=C\c3ccccc3)/CC2)cc1	18.0	-2.5	-8.2	82.6*	-18.9
O=C(C1CCC1)N1CCc2cc(S(=O)(=O)NCCN3CCN(c4ccccc4F)CC3)ccc21	1.9	-10.5	0.3	3.3	-39.1*
CCOc1cc(C(Nc2cc(C)ccn2)c2ccc3cccnc3c2O)ccc1OC (stereo unspecified)	-0.9	-4.2	41.0*	5.4	-6.3
O=S(=O)(c1ccc(Cl)cc1)c1nc(-c2ccccc2F)oc1NCCCN1CCOCC1	-0.1	11.2	-1.7	3.6	10.7
CCOc1ccc(CNC(=O)C2Cc3ccccc3N2C(=O)CC)cc1 (stereo unspecified)	0.4	-0.1	20.5	-0.8	12.2
COC(=O)c1ccc(NC(=S)NC2CCCCC2C)cc1 (stereo unspecified)	0.6	-4.8	-5.0	23.4	-13.7
O=C(O)CC/C(=N/NC(=O)CNC(=O)C(c1ccccc1)c1ccccc1)c1ccccc1	-1.3	-9.6	-3.3	3.6	-34.1*
Cc1ccc2nc(Nc3cccc(C(F)(F)F)c3)c3nnnn3c2c1	-0.3	-1.6	-4.5	-0.3	1.3
CCn1nc(C)c2c(-c3ccccc3)cc(=O)n(C(C)C(=O)NCc3ccc(C)cc3)c21 (stereo unspecified)	-0.6	-6.1	-4.1	14.7	1.8
O=C(Nc1ccc(C(=O)Oc2ccccc2)c(O)c1)c1ccco1	0.4	-1.9	1.8	11.9	-36.0*
Nc1c(-c2nc(-c3ccccc3)cs2)c2ccccn2c1C(=O)c1ccc2c(c1)OCO2	2.5	-0.9	2.6	34.9*	-7.8
CCCCn1nnc(NC(=O)c2cc3ccccc3o2)n1	2.4	5.8	4.2	2.2	-36.1*
COc1ccc(-c2cc(C(=O)Oc3ccc(C#N)cc3)no2)cc1	-1.7	4.1	2.2	3.4	3.7
O=C(COC(=O)CCC1CCCC1)Nc1ccc(F)cc1	0.4	.	2.6	4.3	20.3
Cc1ccc(C)c(N(C)C(=O)c2cc3c(s2)-c2ccccc2OC3)c1	-0.3	2.0	8.3	-1.3	7.7
CC1CN(C(=O)CCN2C(=O)c3ccccc3C2=O)CC(C)O1 (stereo unspecified)	0.6	-8.6	3.8	2.3	-31.7*
CCNCc1cc(Cl)c(OCc2ccccc2)c(OCC)c1	0.7	-6.0	-4.3	54.6*	-0.2
CC1OC(Nc2ccc(N=Nc3ccccc3)cc2)C(O)C(O)C1O (stereo unspecified)	0.6	-4.8	-3.5	30.6*	-10.2
CCC(C(=O)OCC(=O)NC(=O)c1ccccc1)c1ccccc1 (stereo unspecified)	-0.8	-5.4	-2.0	70.3*	-10.1
CCC1(c2ccc(F)cc2)NC(=O)N(CC(=O)N2CCc3ccccc32)C1=O (stereo unspecified)	4.7	.	-2.6	58.0*	-14.5
O=S(=O)(c1ccccc1)c1nnn2c1nc(NCc1ccccc1)c1cc(Cl)ccc12	0.7	-2.8	-2.3	3.0	19.7
CCOc1ccc(C(=O)NCc2nc3cccnc3n2Cc2cccc(OC)c2)cc1	-0.2	-3.1	-2.7	-0.9	7.8
SMILES	TRHR agonist	D1 PAM	TRHR PAM	D1 ag	D1 antag
COc1cccc(NC(=O)c2csc3c2CCCCC3)c1	1.6	-4.8	-6.4	2.8	16.3
Nc1c(C(=O)Nc2nc3ccccc3s2)sc2nc(-c3cccs3)ccc12	-1.5	-3.4	2.2	112.1*	3.2
COc1ccc(NC(=O)CSc2nncn3c2cc2oc(C)cc23)cc1OC	0.0	-5.4	-8.8	11.0	-25.3
O=C(NNC(=S)NC1CCCCC1)c1sc2ccccc2c1Cl	0.6	-10.4	1.5	3.4	2.5
Cc1c(C#N)c(N)nc2c3c(sc12)NC(=O)CC3c1ccccc1 (stereo unspecified)	-2.0	-4.2	35.9*	1.0	16.3
COc1ccc(Cl)cc1NC(=O)CSc1nnc2[nH]c(=O)cc(C)n12	0.4	-0.2	-0.6	-2.1	.
COc1ccc(-c2noc(N3CCC(C(=O)Nc4ccc(F)cc4F)CC3)n2)cc1	-0.5	-9.7	14.0	8.1	-0.4
Cc1ccc2oc(=O)n(Cc3ccc(OC(C)C)cc3)c2c1	-1.6	-1.1	-4.5	4.2	1.7
COC(=O)c1c(NC(=O)c2cc3ccccc3c(=O)o2)sc2c1CCCC2	-0.5	-2.9	9.4	0.2	-4.6
CCOC(=O)c1c(C)[nH]c(C)c1S(=O)(=O)NCC(=O)Nc1ccc(CC)cc1	-0.3	-5.9	10.5	5.6	-35.3*
Cc1oc2c(c(C)cc3oc(=O)c(CC(=O)NCc4ccc(F)cc4)c(C)c32)c1C	0.9	0.3	-0.6	-1.5	-2.7
Cc1ccc2nc(Cl)c3cc(C(=O)N4CCCC(C)C4)sc3c2c1 (stereo unspecified)	-0.7	0.4	2.1	0.1	10.8
Cc1nc2sc(C(N)=O)c(N)c2c(-c2ccc(Br)cc2)c1C(=O)Nc1ccc(Cl)cc1	-0.4	3.1	-0.5	2.8	-0.1
Cc1ccccc1C(=O)Nc1ccc(C(=O)N/N=C/c2ccc(O)cc2)cc1	0.0	-9.1	6.9	-0.5	0.0
CC(=O)c1cccc(NC(=S)NC(=O)c2ccc(C)cc2Cl)c1	0.3	-0.5	-3.9	6.5	-19.1
Cc1ccc(/C=C/C(=O)Nc2ccc(Oc3ccccc3)cc2)o1	0.3	-4.7	-5.2	6.9	-31.8*
Cc1ccc(Cn2c3ccccc3c3cnn(CC(=O)Nc4cc(Cl)ccc4C)c(=O)c32)cc1	-0.2	-5.5	44.6*	1.6	5.6
COc1ccc(C2/C=C\CN(C(=O)C3CC3)[C@H](Cc3ccccc3)C(=O)N2Cc2ccc(F)cc2)cc1 (stereo partly specified)	-0.1	-5.6	-5.0	2.3	-15.4
O=C(COc1ccccc1)Nc1c(C(=O)N2CCC(N3CCCCC3)CC2)oc2ccccc12	-0.1	-5.4	8.2	3.4	3.0
Cc1c(C)n(Cc2ccccc2)c2ccc(C(=O)OCCN(C)C)cc12	23.2	-4.0	5.5	56.8*	-24.7
CN(C)CCNC(=O)C(=O)NCC(c1cccnc1)N1CCN(c2ccc(F)cc2)CC1 (stereo unspecified)	-0.2	2.6	-6.2	-1.2	-2.3
COc1ccc(-c2noc(CN(C)C3CCOCC3)n2)cc1	-0.4	-2.9	31.6*	2.8	1.3
O=C(Nc1ccccc1)c1nnsc1S(=O)c1ccc(Cl)cc1 (stereo unspecified)	4.0	-4.2	-1.0	1.8	-41.2*
Cc1cccc(N2CCN(C(c3ccncc3)c3nnnn3C(C)(C)C)CC2)c1C (stereo unspecified)	-0.3	-7.8	3.3	-0.2	-40.3*
CCCc1ccc(-c2cc(NC(=O)CSc3n[nH]c(N)n3)n(-c3ccccc3)n2)cc1	-1.0	4.3	0.6	32.9*	0.9
